About 83,000 compounds went through this panel and 20% of them were active in at least one assay; those are over-represented in the sample as a whole.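 Treatment: one concentration, 48 hours, 96-well format. Scoring: percent growth, with anything below 10 considered active.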 Unmarked numbers belong to inactive results. Calls of active or inactive are those of the source.
Legend:
Assay in all cases: NCI-60 one-dose screen, 48 h (100 = growth as untreated, 0 = no growth, -100 = all killed)
Settings in all cases: 10 µM unless noted
NCI-H23 lung = system: NCI-H23 lung
NCI-H226 lung = system: NCI-H226 lung
NCI-H322M lung = system: NCI-H322M lung
HOP-62 NSCLC = system: HOP-62 NSCLC
NCI-H460 lung = system: NCI-H460 lung
HOP-92 NSCLC = system: HOP-92 NSCLC
NCI-H522 lung = system: NCI-H522 lung
A549/ATCC NSCLC = system: A549/ATCC NSCLC
786-0 renal = system: 786-0 renal
COLO 205 colon = system: COLO 205 colon

**Q.** What does the source list for `Cc1nc(N2CCOCC2)sc1S(N)(=O)=O`?
**A.** growth (NCI-H23 lung): 102%; growth (NCI-H226 lung): 84.5%; growth (NCI-H322M lung): 94%; growth (HOP-62 NSCLC): 94.5%; growth (NCI-H460 lung): 102%; growth (HOP-92 NSCLC): 88.2%; growth (NCI-H522 lung): 92.8%; growth (A549/ATCC NSCLC): 101%; growth (786-0 renal): 101%; growth (COLO 205 colon): 104%

**Q.** How did the growth (NCI-H23 lung) turn out when `COc1ccc(-c2nnc(-c3ccc4c(c3)nc(-c3ccncc3)n4C3CCCCC3)o2)cc1` was run?
**A.** 72.8%

**Q.** What about the growth (NCI-H226 lung) of the same molecule?
**A.** 63.6%

**Q.** And the growth (NCI-H322M lung)?
**A.** 82%

**Q.** What about the growth (HOP-62 NSCLC) of the same molecule?
**A.** 67.7%

**Q.** What about the growth (NCI-H460 lung) of the same molecule?
**A.** 73.7%

**Q.** And the growth (NCI-H522 lung)?
**A.** 61.4%

**Q.** And the growth (A549/ATCC NSCLC)?
**A.** 59.2%

**Q.** What about the growth (786-0 renal) of the same molecule?
**A.** 66.3%

**Q.** And the growth (COLO 205 colon)?
**A.** 59.2%

**Q.** Which growth (NCI-H23 lung) does the source give for `CCN1CC(=O)N(/N=C2\C(=O)Nc3ccccc32)C1=S` here?
**A.** 91.4%

**Q.** What about the growth (NCI-H226 lung) of the same molecule?
**A.** 69.6%

**Q.** What about the growth (NCI-H322M lung) of the same molecule?
**A.** 88.6%

**Q.** And the growth (HOP-62 NSCLC)?
**A.** 87%

**Q.** And the growth (NCI-H460 lung)?
**A.** 88.3%

**Q.** And the growth (HOP-92 NSCLC)?
**A.** 87.8%

**Q.** What about the growth (NCI-H522 lung) of the same molecule?
**A.** 85.4%

**Q.** What about the growth (A549/ATCC NSCLC) of the same molecule?
**A.** 98.9%

**Q.** What about the growth (786-0 renal) of the same molecule?
**A.** 103%

**Q.** And the growth (COLO 205 colon)?
**A.** 101%

**Q.** Which results are given for `CCc1nc2c(=O)[nH]cnc2o1`?
**A.** growth (NCI-H23 lung): 107%; growth (NCI-H226 lung): 96.4%; growth (NCI-H322M lung): 97.8%; growth (HOP-62 NSCLC): 100%; growth (NCI-H460 lung): 105%; growth (HOP-92 NSCLC): 72.2%; growth (NCI-H522 lung): 108%; growth (A549/ATCC NSCLC): 99.7%; growth (786-0 renal): 110%; growth (COLO 205 colon): 110%

**Q.** How did the growth (NCI-H23 lung) turn out when `NC(=O)c1c(NC(=O)c2ccccc2)sc2c1CCC(=O)C2` was run?
**A.** 5.93% (active)

**Q.** What about the growth (NCI-H226 lung) of the same molecule?
**A.** 16.2%

**Q.** And the growth (NCI-H322M lung)?
**A.** 88.2%

**Q.** And the growth (HOP-62 NSCLC)?
**A.** 45.1%

**Q.** And the growth (NCI-H460 lung)?
**A.** 11.6%

**Q.** And the growth (NCI-H522 lung)?
**A.** -9.03% (active)

**Q.** What about the growth (A549/ATCC NSCLC) of the same molecule?
**A.** 30%

**Q.** And the growth (786-0 renal)?
**A.** 28%

**Q.** And the growth (COLO 205 colon)?
**A.** -49.9% (active)

**Q.** `COc1ccc2c(O)c(/C=C3\N=Nc4ccccc43)oc2c1C[C@@H]1CCNC[C@H]1F` was tested. Which growth (NCI-H23 lung) did it give?
**A.** 70.2%

**Q.** And the growth (NCI-H226 lung)?
**A.** 58.3%

**Q.** What about the growth (NCI-H322M lung) of the same molecule?
**A.** 87.6%

**Q.** What about the growth (HOP-62 NSCLC) of the same molecule?
**A.** 71.4%

**Q.** What about the growth (NCI-H460 lung) of the same molecule?
**A.** 11.2%

**Q.** What about the growth (HOP-92 NSCLC) of the same molecule?
**A.** 65.1%

**Q.** And the growth (NCI-H522 lung)?
**A.** 58.1%

**Q.** And the growth (A549/ATCC NSCLC)?
**A.** 35.8%

**Q.** And the growth (786-0 renal)?
**A.** -62.9% (active)

**Q.** And the growth (COLO 205 colon)?
**A.** 58.2%

**Q.** How did the growth (NCI-H23 lung) turn out when `Nc1ncnc2c1N=C(c1ccc(Cl)cc1)CC(c1ccc3c(c1)OCO3)N2` (stereo unspecified) was run?
**A.** 100%

**Q.** And the growth (NCI-H226 lung)?
**A.** 90.8%

**Q.** And the growth (NCI-H322M lung)?
**A.** 112%

**Q.** And the growth (HOP-62 NSCLC)?
**A.** 88.1%

**Q.** What about the growth (NCI-H460 lung) of the same molecule?
**A.** 103%

**Q.** And the growth (HOP-92 NSCLC)?
**A.** 59.8%

**Q.** What about the growth (NCI-H522 lung) of the same molecule?
**A.** 89.7%

**Q.** What about the growth (A549/ATCC NSCLC) of the same molecule?
**A.** 98.4%

**Q.** And the growth (786-0 renal)?
**A.** 91.6%

**Q.** What about the growth (COLO 205 colon) of the same molecule?
**A.** 98.6%

**Q.** What does the source list for `Cn1c(-c2ccc(Br)cc2)c(O)c(=O)c2c(F)cccc21`?
**A.** growth (NCI-H23 lung): 48.4%; growth (NCI-H226 lung): 62.9%; growth (NCI-H322M lung): 53.5%; growth (HOP-62 NSCLC): 34%; growth (NCI-H460 lung): 20.5%; growth (HOP-92 NSCLC): 137%; growth (NCI-H522 lung): 54%; growth (A549/ATCC NSCLC): 45.9%; growth (786-0 renal): 42.7%; growth (COLO 205 colon): 7.68% (active)

**Q.** Which growth (NCI-H23 lung) does the source give for `Cc1ccc(Cl)cc1Nc1nc(C(F)(F)F)ccc1C(=O)N/N=C/c1cccnc1` here?
**A.** 37.4%

**Q.** What about the growth (NCI-H226 lung) of the same molecule?
**A.** 30.7%

**Q.** And the growth (NCI-H322M lung)?
**A.** 25.1%

**Q.** What about the growth (HOP-62 NSCLC) of the same molecule?
**A.** 29.4%

**Q.** What about the growth (NCI-H460 lung) of the same molecule?
**A.** 18.3%

**Q.** What about the growth (HOP-92 NSCLC) of the same molecule?
**A.** 11.3%

**Q.** What about the growth (NCI-H522 lung) of the same molecule?
**A.** -5.81% (active)

**Q.** What about the growth (A549/ATCC NSCLC) of the same molecule?
**A.** 27.5%

**Q.** What about the growth (786-0 renal) of the same molecule?
**A.** 2.05% (active)

**Q.** What about the growth (COLO 205 colon) of the same molecule?
**A.** 38.9%

**Q.** With `CCOC(=O)C#Cc1c(C(=O)OCC)nnn1[C@@H]1O[C@H](CO)[C@H]2OC3(CCCCC3)O[C@H]21` as the molecule, how does the growth (NCI-H23 lung) read?
**A.** 93.9%

**Q.** What about the growth (NCI-H226 lung) of the same molecule?
**A.** 80.7%

**Q.** And the growth (NCI-H322M lung)?
**A.** 98%

**Q.** And the growth (HOP-62 NSCLC)?
**A.** 110%

**Q.** And the growth (NCI-H460 lung)?
**A.** 98.5%

**Q.** And the growth (HOP-92 NSCLC)?
**A.** 54.5%

**Q.** And the growth (NCI-H522 lung)?
**A.** -25.2% (active)

**Q.** What about the growth (A549/ATCC NSCLC) of the same molecule?
**A.** 95.2%

**Q.** What about the growth (786-0 renal) of the same molecule?
**A.** 66.9%

**Q.** What about the growth (COLO 205 colon) of the same molecule?
**A.** -27.2% (active)

**Q.** Which growth (NCI-H23 lung) does the source give for `COC(=O)c1cc(-c2ccc(S(C)(=O)=O)cc2)[nH]c1N/N=C/c1c(Cl)cccc1Cl` here?
**A.** 29.6%

**Q.** And the growth (NCI-H226 lung)?
**A.** 47.5%

**Q.** What about the growth (NCI-H322M lung) of the same molecule?
**A.** 15.4%

**Q.** What about the growth (HOP-62 NSCLC) of the same molecule?
**A.** 3.22% (active)

**Q.** What about the growth (NCI-H460 lung) of the same molecule?
**A.** 3.65% (active)

**Q.** What about the growth (HOP-92 NSCLC) of the same molecule?
**A.** 18.9%

**Q.** And the growth (NCI-H522 lung)?
**A.** -15.1% (active)

**Q.** And the growth (A549/ATCC NSCLC)?
**A.** 25.2%

**Q.** And the growth (786-0 renal)?
**A.** 5.08% (active)

**Q.** And the growth (COLO 205 colon)?
**A.** -19.3% (active)

**Q.** For `CCn1c(=S)sc2c(Nc3ccc(F)cc3)nc(-c3cccnc3)nc21`, which growth (NCI-H23 lung) is on record?
**A.** 66.2%

**Q.** What about the growth (NCI-H226 lung) of the same molecule?
**A.** 75.2%

**Q.** And the growth (NCI-H322M lung)?
**A.** 76.5%

**Q.** What about the growth (HOP-62 NSCLC) of the same molecule?
**A.** 47.6%

**Q.** And the growth (NCI-H460 lung)?
**A.** 64.5%

**Q.** And the growth (NCI-H522 lung)?
**A.** 40.5%

**Q.** And the growth (A549/ATCC NSCLC)?
**A.** 48.7%

**Q.** What about the growth (786-0 renal) of the same molecule?
**A.** 20.5%

**Q.** What about the growth (COLO 205 colon) of the same molecule?
**A.** 72.5%

**Q.** `COC(=O)/C(CCC=C(C)C)=C1\[C@@H](OC(C)=O)C[C@@]2(C)[C@H]1C[C@@H](O)[C@H]1[C@@]3(C)CC[C@H](NCCN)[C@@H](C)[C@@H]3CC[C@@]12C` was tested. Which growth (NCI-H23 lung) did it give?
**A.** 88.7%

**Q.** What about the growth (NCI-H226 lung) of the same molecule?
**A.** 83.5%

**Q.** And the growth (HOP-62 NSCLC)?
**A.** 93%

**Q.** What about the growth (NCI-H460 lung) of the same molecule?
**A.** 99.6%

**Q.** And the growth (HOP-92 NSCLC)?
**A.** 53.1%

**Q.** And the growth (NCI-H522 lung)?
**A.** 86.9%

**Q.** What about the growth (A549/ATCC NSCLC) of the same molecule?
**A.** 88.9%

**Q.** And the growth (786-0 renal)?
**A.** 73.5%

**Q.** What about the growth (COLO 205 colon) of the same molecule?
**A.** 80.3%
